# Test results: PubChem BioAssay
# Values joined by “and” are separate entries in the source; they are usually repeats but may differ in a detail not shown here. Identical values can stand only once. Active and inactive are the calls of the source. Rule as the data show it, unless noted: active = inhibition above about 80%; inactive = the rest.
# Key:
# [1] = growth inhibition, single agent or in combination, cell-based, chromothripsis tumors, cisplatin or BGB combos (AID 1671449); conditions: LFS_MB_P medulloblastoma cells;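 also: cells exposed for 96 hours; 0% = vehicle DMSO and 100% = killing by high DMSO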
# [2] = growth inhibition, single agent and combos, cell-based, chromothripsis tumors, cisplatin or BGB combos (AID 1671450); conditions: HDN33 neuroblastoma cells, stronger effect = higher value;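 also: cells exposed to compound for four days; 0% = vehicle DMSO and 100% = cell killing by high DMSO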
# [3] = growth inhibition, single agents and combos, ICB984, cell-based, cisplatin or BGB combos, synergistic combos for chromothripsis tumors (AID 1671451; call rule not given here;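 also: cells exposed for 96 hours before readout; 0% = vehicle DMSO and 100% = killing by high DMSO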); conditions: ICB984 medulloblastoma cells, drug combinations, stronger effect = higher value
# [4] = growth inhibition, single agents and combos, LFS_MB_1R, cell-based, cisplatin or BGB combos, synergistic combos for chromothripsis tumors (AID 1671452); conditions: LFS_MB_1R medulloblastoma cells, stronger effect = higher value;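 also: cells exposed for 96 hours before readout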
# [5] = growth inhibition, single agents and combos, HTB85, cell-based, BGB or cisplatin IC20 combos, synergistic combos for chromothripsis tumors (AID 1671453); conditions: HTB85 osteosarcoma cells, drug combinations, stronger effect = higher value;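 also: cells exposed for 96 hours before readout; 0% = vehicle DMSO and 100% = high DMSO killing control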
# [6] = growth inhibition, single agents and combos, CRL2098, cell-based, BGB or cisplatin IC20 combos, synergistic combos for chromothripsis tumors (AID 1671454); conditions: CRL2098 osteosarcoma cells, drug combinations, stronger effect = higher value;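 also: cells exposed for 96 h before readout; 0% = vehicle DMSO and 100% = killing by high DMSO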
# [7] = growth inhibition, single agents and combos, HD-MB03, cell-based, BGB or cisplatin IC20 combos, synergistic combos for chromothripsis tumors (AID 1671455; in the data active = inhibition above about 83%;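 also: 0% = vehicle DMSO and 100% = high DMSO as cytotoxic control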); conditions: HD-MB03 medulloblastoma cells, stronger effect = higher value
# [8] = growth inhibition, single agents and combos, UWB1.289, cell-based, BGB or cisplatin combos, synergistic combos for chromothripsis tumors (AID 1671456); conditions: UWB1.289 ovarian carcinoma cells, stronger effect = higher value;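 also: cells exposed to compound for four days; 0% = vehicle DMSO and 100% = killing by high DMSO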
# [9] = growth inhibition, single agents and combos, LFS_MB_2R, cell-based, cisplatin combos, synergistic combos for chromothripsis tumors (AID 1671457); conditions: LFS_MB_2R medulloblastoma cells, stronger effect = higher value;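 also: cells exposed to compound for four days before readout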
# [10] = growth inhibition, MDA-MB-436, cell-based, BGB or cisplatin combos, synergistic combos for chromothripsis tumors (AID 1671458; call rule not given here;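 also: cells exposed for 96 hours; 0% = vehicle DMSO and 100% = killing by high DMSO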); conditions: MDA-MB-436 breast carcinoma growth inhibition, drug combinations, stronger effect = higher value
# [11] = UWB1.289_BRCA1 ovarian cancer growth, cell-based, BGB or cisplatin combinations (AID 1671459); conditions: UWB1.289 BRCA1 ovarian carcinoma, drug combinations, stronger effect = higher value
# [12] = drug combination toxicity in non-malignant astrocytes – cell-based, BGB or cisplatin IC20 combos, cytotoxicity control for chromothriptic childhood tumor combination screen (AID 1671460); conditions: Human astrocytes, viability inhibition, drug combinations, at 0.5 µM, stronger effect = higher value;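 also: cells exposed to compounds for 96 hours before viability readout; 0% = vehicle and 100% = killing control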
# [13] = BT084 cell growth, single and combined drugs, ICGC_MB145, cisplatin and BGB IC40 combos (AID 1671461); conditions: BT084 medulloblastoma cells, drug combinations, stronger effect = higher value;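 also: cells exposed to drugs for 96 hours; 0% = vehicle DMSO and 100% = high DMSO full killing control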
# [14] = RCMB18 cell growth, single agent and combined, cisplatin and BGB IC40 combos (AID 1671462); conditions: RCMB18 medulloblastoma cells, stronger effect = higher value;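 also: cells exposed to compound for four days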
# [15] = CRL1545 cell growth, single agent and combined, cisplatin and BGB IC20 combos (AID 1671464); conditions: CRL1545 osteosarcoma cells, stronger effect = higher value;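 also: cells exposed to compound for 96 hours before readout; 0% = vehicle DMSO and 100% = high DMSO killing control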
# [16] = galactose survival enhancers in mitochondrial complex I cybrids – cell-based, galactose medium, ATP luminescence, primary screen (AID 1645843;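 active = z-score of at least 1.8 in each of two replicates, scored against plate mean and spread of sample wells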;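 also: positive z means more ATP and so rescue of galactose-driven cybrid death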); conditions: complex I mutant cybrid cells, 72 h, stronger effect = higher value
# [17] = at 0.5 µM, stronger effect = higher value
# [18] = measured here: combination with BGB IC20, at 0.005 µM
# [19] = measured here: combination with BGB IC40, at 0.005 µM
# [20] = measured here: combination with BGB IC40, at 0.05 µM
# [21] = measured here: combination with cisplatin, at 0.5 µM, stronger effect = higher value
# [22] = measured here: combination with cisplatin, at 5 µM, stronger effect = higher value
# [23] = measured here: with BGB IC20 combination, at 0.5 µM
# [24] = measured here: with cisplatin IC20 combination, at 0.5 µM
# [25] = measured here: 5 uM single agent, at 5 µM
# [26] = measured here: combination with cisplatin, at 0.5 µM
# [27] = measured here: combination with cisplatin, at 5 µM
# [28] = measured here: with BGB IC20, at 0.5 µM
# [29] = measured here: with BGB IC20, at 5 µM
# [30] = measured here: with cisplatin IC20, at 0.5 µM
# [31] = measured here: with cisplatin IC20, at 5 µM
# [32] = measured here: combination with BGB at IC20, at 0.5 µM
# [33] = measured here: combination with cisplatin at IC20, at 0.5 µM
# [34] = measured here: combo with BGB at IC20, at 0.5 µM
# [35] = measured here: combo with cisplatin at IC20, at 0.5 µM
# [36] = measured here: inhibition with BGB combination, at 0.05 µM
# [37] = measured here: inhibition with cisplatin combination, at 0.05 µM
# [38] = measured here: BGB combination, at 0.5 µM
# [39] = measured here: BGB combination, at 5 µM
# [40] = measured here: cisplatin combination, at 0.5 µM
# [41] = measured here: cisplatin combination, at 5 µM
# [42] = BGB combination, concentration series, at 5 µM
# [43] = cisplatin combination, concentration series, at 5 µM
# [44] = measured here: combo with BGB IC20
# [45] = measured here: combo with cisplatin IC20
# [46] = cisplatin combination, at 0.5 µM
# [47] = measured here: BGB IC40 combination 0.05 uM, at 0.05 µM
# [48] = measured here: BGB IC40 combination, at 0.05 µM
smiles,measurement,setting,value
CC(=CC(=O)OCCCCCCCCC(=O)O)CC1OCC(CC2OC2C(C)C(C)O)C(O)C1O (configuration not stated),inhibition,[1]; [17],-17% (inactive) and -23.9% (inactive)
same,inhibition,[1]; [18],-2.94% and -18.6%
same,inhibition,[1]; [19],-25.4% and -12.1%
same,inhibition,[1]; [20],-14.3% and -15.6%
same,inhibition,[1]; [21],-17.5% and -24.1%
same,inhibition,[1]; [22],-33.1% and 1.08%
same,inhibition,"[2]; BGB combo, at 5 µM",-14.8% and -17.7%
same,inhibition,[2]; at 0.5 µM,-9.45% (inactive) and -27.8% (inactive)
same,inhibition,"[2]; cisplatin combo, at 5 µM",6.33% and -11.4%
same,inhibition,[2]; [23],-8.51% and -26.5%
same,inhibition,[2]; [24],-15.9% and -22.8%
same,inhibition,"[2]; single agent, at 5 µM",-7.18% and -31.8%
same,inhibition,"[3]; BGB IC20 combo, at 0.005 µM",-1.97% and -19.7%
same,inhibition,"[3]; BGB IC40 combo, at 0.005 µM",-39% and 3.24%
same,inhibition,"[3]; BGB IC40 combo, at 0.05 µM",-33.4% and -9.88%
same,inhibition,[3]; at 0.5 µM,-17% (inactive) and -12.7% (inactive)
same,inhibition,"[3]; cisplatin combo, at 0.05 µM",-38.6% and -12.9%
same,inhibition,"[3]; cisplatin combo, at 0.5 µM",-14.9% and -15.5%
same,inhibition,"[3]; cisplatin combo, at 5 µM",-35% and -37.3%
same,inhibition,[3]; [25],-25.3% and -26.1%
same,inhibition,[4]; at 0.5 µM,-33.1% (inactive) and -17.5% (inactive)
same,inhibition,[4]; [20],-28.7% and -19%
same,inhibition,[4]; [26],-76% and -15.9%
same,inhibition,[4]; [27],-33.5% and -12.5%
same,inhibition,[5]; at 0.5 µM,-4.51% (inactive) and -3.63% (inactive)
same,inhibition,[5]; [28],-6.68% and -16.9%
same,inhibition,[5]; [29],0.575% and -34.3%
same,inhibition,[5]; [30],-18.6% and 8%
same,inhibition,[5]; [31],-13.7% and -38.9%
same,inhibition,"[5]; single agent, at 5 µM",1.75% and -9.62%
same,inhibition,[6]; at 0.5 µM,-26.3% (inactive) and -42.8% (inactive)
same,inhibition,[6]; [32],-3.72% and -29.5%
same,inhibition,[6]; [33],-3.83% and -44%
same,inhibition,[7]; at 0.5 µM,-5.45% (inactive) and -14.3% (inactive)
same,inhibition,[7]; [34],-13% and -2.83%
same,inhibition,[7]; [35],-4.76% and -27.9%
same,inhibition,[8]; at 0.5 µM,-10.9% (inactive) and -9.1% (inactive)
same,inhibition,[8]; [36],-7.06% and -24.4%
same,inhibition,[8]; [37],-16.6% and -1.73%
same,inhibition,[9]; at 0.5 µM,-29.1% (inactive) and -8.5% (inactive)
same,inhibition,[9]; [26],-31.2% and -4.9%
same,inhibition,[9]; [27],-23.6% and -39.7%
same,inhibition,[10]; at 0.5 µM,-14.5% (inactive) and -24.2% (inactive)
same,inhibition,[10]; [38],-14.9% and -16%
same,inhibition,[10]; [39],-17.5% and -14.8%
same,inhibition,[10]; [40],-18.1% and -43.4%
same,inhibition,[10]; [41],-22.7% and -18.3%
same,inhibition,[11]; [42],0.308% and -20.1%
same,inhibition,[11]; at 0.5 µM,-2.59% (inactive) and -13% (inactive)
same,inhibition,[11]; [43],9.16% and -8.98%
same,inhibition,[12],9.62% (inactive) and -5.3% (inactive)
same,inhibition,[12]; [44],10.3% and 3.21%
same,inhibition,[12]; [45],3.29% and -21.1%
same,inhibition,[13]; at 0.5 µM,-23.1% (inactive) and -16.1% (inactive)
same,inhibition,[13]; [46],-23.9% and -16.7%
same,inhibition,"[13]; cisplatin combination, at 5 µM",-18.9% and -3.71%
same,inhibition,[13]; [47],-21.3% and 12.3%
same,inhibition,"[13]; single agent, at 5 µM",-11.4% and -22.4%
same,inhibition,[14]; at 0.5 µM,-6.07% (inactive) and -7.9% (inactive)
same,inhibition,"[14]; cisplatin combo, at 5 µM",-30.1% and -5.18%
same,inhibition,[14]; [48],6.38% and -10.7%
same,inhibition,[14]; [26],18.9% and -20.9%
same,inhibition,"[14]; single agent, at 5 µM",-45.8% and -19.9%
same,inhibition,[15]; at 0.5 µM,-2.77% (inactive) and -21.4% (inactive)
same,inhibition,[15]; [23],-13.1% and -9.57%
same,inhibition,[15]; [24],2.38% and -30.2%
same,inhibition,"[15]; single agent, at 0.05 µM",22.2% and -47.2%
same,inhibition,"[15]; single agent, at 5 µM",3.87% and -28.5%
c1nc(-c2ccc3c(c2)OCCO3)c2sccc2n1,z-score,[16],0.225 (inactive)
C=C1C(=O)O[C@@H]2C=C(C)CCC=C(C)CC[C@@H]12,inhibition,[1]; [17],-19.3% (inactive)
same,inhibition,[1]; [18],-3.36%
same,inhibition,[1]; [19],-13.6%
same,inhibition,[1]; [20],7.16%
same,inhibition,[1]; [21],-51.8%
same,inhibition,[1]; [22],114%
same,inhibition,"[2]; BGB combo, at 5 µM",5.76%
same,inhibition,[2]; at 0.5 µM,-17.6% (inactive)
same,inhibition,"[2]; cisplatin combo, at 5 µM",29.9%
same,inhibition,[2]; [23],-23.4%
same,inhibition,[2]; [24],-29.2%
same,inhibition,"[2]; single agent, at 5 µM",38.5%
same,inhibition,"[3]; BGB IC20 combo, at 0.005 µM",4.25%
same,inhibition,"[3]; BGB IC40 combo, at 0.005 µM",-33%
same,inhibition,"[3]; BGB IC40 combo, at 0.05 µM",53.7%
same,inhibition,[3]; at 0.5 µM,-17.1% (inactive)
same,inhibition,"[3]; cisplatin combo, at 0.05 µM",51.9%
same,inhibition,"[3]; cisplatin combo, at 0.5 µM",-18%
same,inhibition,"[3]; cisplatin combo, at 5 µM",-19.3%
same,inhibition,[3]; [25],-11.6%
same,inhibition,[4]; at 0.5 µM,-31.9% (inactive)
same,inhibition,[4]; [20],-18.3%
same,inhibition,[4]; [26],-29.4%
same,inhibition,[4]; [27],98.6%
same,inhibition,[5]; at 0.5 µM,-6.12% (inactive)
same,inhibition,[5]; [28],-12.5%
same,inhibition,[5]; [29],51.6%
same,inhibition,[5]; [30],-4.05%
same,inhibition,[5]; [31],62.5%
same,inhibition,"[5]; single agent, at 5 µM",66.5%
same,inhibition,[6]; at 0.5 µM,-64.3% (inactive)
same,inhibition,[6]; [32],-14.4%
same,inhibition,[6]; [33],-90.7%
same,inhibition,[7]; at 0.5 µM,-8.56% (inactive)
same,inhibition,[7]; [34],5.57%
same,inhibition,[7]; [35],-16.5%
same,inhibition,[8]; at 0.5 µM,-5.91% (inactive)
same,inhibition,[8]; [36],-14.1%
same,inhibition,[8]; [37],-20.4%
same,inhibition,[9]; at 0.5 µM,-23.7% (inactive)
same,inhibition,[9]; [26],-29.5%
same,inhibition,[9]; [27],43.1%
same,inhibition,[10]; at 0.5 µM,-0.98% (inactive)
same,inhibition,[10]; [38],1.65%
same,inhibition,[10]; [39],39.9%
same,inhibition,[10]; [40],-3.72%
same,inhibition,[10]; [41],56.7%
same,inhibition,[11]; [42],44.1%
same,inhibition,[11]; at 0.5 µM,-3.8% (inactive)
same,inhibition,[11]; [43],48.6%
same,inhibition,[12],3.62% (inactive)
same,inhibition,[12]; [44],4.43%
same,inhibition,[12]; [45],0.413%
same,inhibition,[13]; at 0.5 µM,-5.97% (inactive)
same,inhibition,[13]; [46],-9.26%
same,inhibition,"[13]; cisplatin combination, at 5 µM",48.9%
same,inhibition,[13]; [47],-2.12%
same,inhibition,"[13]; single agent, at 5 µM",20.7%
same,inhibition,[14]; at 0.5 µM,9.79% (inactive)
same,inhibition,"[14]; cisplatin combo, at 5 µM",75.6%
same,inhibition,[14]; [48],6.86%
same,inhibition,[14]; [26],15.7%
same,inhibition,"[14]; single agent, at 5 µM",33.4%
same,inhibition,[15]; at 0.5 µM,8.87% (inactive)
same,inhibition,[15]; [23],-16.3%
same,inhibition,[15]; [24],21.4%
same,inhibition,"[15]; single agent, at 0.05 µM",18.3%
same,inhibition,"[15]; single agent, at 5 µM",72.3%
